# Source: PubChem (National Center for Advancing Translational Sciences (NCATS))
# aSyn yeast inh: inhibitors of alpha-synuclein toxicity in yeast; Yeast expressing alpha-synuclein, growth rescue, BacTiter-Glo, 24 h; Potency, µM (top dose mostly 46.1 µM), for the others: at the top dose growth rescue (activation), actives largely listed as activators; 370,000 tested, 0.14% active; further: % of control where 0% means no effect; nearly all actives have a fitted effect of over 65% in size
#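 Readout is rescue of growth in alpha-synuclein-expressing yeast, so inhibitors of toxicity appear as activators. Growth after 24 hr at 30 deg C in galactose medium is quantified by luminescence.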
# FUS suppressor: suppressors of FUS proteinopathy in yeast. AID 1347120. S. cerevisiae FUS-expressing, growth rescue, OD600, 24 h. 390,000 tested, 0.24% active. Potency, µM (highest dose often 76.6 µM), actives largely listed as activators;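 further: plate controls were DMSO vehicle for no effect and reference control for full effect; nearly all actives have a fitted effect of over 55% in size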
#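 Read-out: OD at 600 nm after 24hr at 30C, reporting rescue of FUS-induced yeast toxicity. Cells at OD 0.005 in galactose (2%) minimal medium; compounds tested in a dilution series; CP55940 titration from 92uM final as control.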
# Abeta rescue: A-beta toxicity reversal in yeast. yeast expressing A-beta42, growth rescue, OD600, 48 h; response scale: 0% DMSO, 100% iron-clioquinol control. 410,000 tested, 0.063% active. Potency, µM (titrated, usually from 46.1 µM), actives largely listed as activators; further: nearly all actives have a fitted effect of over 55% in size
#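 Yeast A-beta toxicity model in growth medium with pinned compounds, 48 h at 30 C; growth read as absorbance at 600 nm. Normalized to FeCl3/clioquinol equimolar mix (positive) and DMSO (negative).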
# TDP-43 yeast inh: inhibitors of TDP-43 toxicity in yeast; TDP-43 expressing yeast growth rescue, BacTiter-Glo, 24 h; Potency, µM (highest dose often 46.1 µM), for inactives: top-dose growth rescue (activation), usual class: activators; 410,000 tested, 1.8% active; further: % of control where 0% means no effect; nearly all actives have a fitted effect of over 50% in size
#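 Yeast cells expressing TDP-43 under galactose induction are exposed to compounds for 24 hr at 30 deg C. BacTiter-Glo luminescence measures growth, so protective compounds score as activators.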
# Numbers without * were called inactive; i = inactive; ? = inconclusive; . = no result given; [ ] = remark or other dose. Hits are enriched below; roughly 2.1% of the tested compounds scored in any of these assays. The call rests on the fitted dose curve; in most records, active means well fitted curve in the direction sought with a large enough effect; inconclusive means small, poorly fitted or top-dose-only effect, or another doubt; inactive means no such curve, though single readings can be large; an effect the other way counts as inactive or inconclusive. Potency means the concentration at half of the fitted maximal effect.
SMILES,aSyn yeast inh,FUS suppressor,Abeta rescue,TDP-43 yeast inh
CCCn1c2ccccc2c2cc(C(=O)O)ccc21,4.2%,i,i,6.31µM*
COc1ccc(NC(=O)c2cc(S(=O)(=O)NCC3COc4ccccc4O3)ccc2F)cc1 (stereo unspecified),6.2%,?,i,35.5µM*
O=C(c1ccccc1O)N1N=C(C(F)(F)F)CC1(O)c1ccc([N+](=O)[O-])cc1 (stereo unspecified),-2.9%,i,i,15.9%
COc1cccc(C2=NS(=O)(=O)N(C)C(C(=O)Nc3ccccc3SC)=C2)c1,.,i,i,18.1%
S=C(NCc1ccc2c(c1)OCO2)NCc1ccc2c(c1)OCO2,6.8%,i,i,-13.1%
CC1(C)C2CCC1(C)C(NC(=O)COC(=O)c1ccc(S(C)(=O)=O)c([N+](=O)[O-])c1)C2 (stereo unspecified),2.2%,.,.,.
O=C(Nc1ccc(F)cc1)c1ccc2ncsc2c1,-19.6%,i,i,25.1µM*
CC(C)Cn1c(-c2ccc(Br)cc2)c[nH]c1=S,10.5%,i,3.16µM*,-15.4%[0.397 µM]
CCCCCCCCCC[n+]1cc(Br)cc(Br)c1,9.5%,.,.,.
CC(C)Cn1cc(NC(=O)NCc2cccc(Cl)c2)c2ccccc2c1=O,20.1%,i,i,23.7%
O=C(C1CCN(S(=O)(=O)c2ccccc2F)CC1)N1CCc2ccccc21,14.9%,i,i,12.6µM*
CCOC(=O)C1(Cc2ccccc2)CCN(Cc2cccc(C#N)c2)CC1,.,i,.,.
CCCCCCN1C[C@@H](n2cc(COC(=O)c3ccccc3)nn2)[C@H](O)C[C@@H]1c1ccccc1,25.1µM*,i,i,19.3%
COc1ccc(NC(=O)CCn2c(=O)c3cccn3c3ccccc32)c(OC)c1,8.0%,i,i,22.4µM*
Cc1ccc(C(=O)c2cn(Cc3ccccc3)c3nc(C)ccc3c2=O)cc1,.,i,i,11.2µM*
Nc1ccc(Cl)c(-c2nc3ncccc3o2)c1,0.7%,?,i,-6.2%
COc1ccccc1OCCCCn1c(C2CC(=O)N(c3ccccc3Cl)C2)nc2ccccc21 (stereo unspecified),.,i,i,29.7%
Cc1ccc(C)c(CSC2=NC(C)(C)Nc3ccccc32)c1,.,i,i,15.2%
CCOc1ccc(/C=C2\SC(=S)NC2=O)cc1OC,-1.4%,i,i,-8.2%
O=C1CSC(c2cccc(Cl)c2Cl)N1c1ccccn1 (stereo unspecified),19.4%,i,i,14.1µM*
O=C(O)c1ccc(N/N=C/c2ccc(C(F)(F)F)cc2)cc1,-59.9%,i,i,-93.6%
CCc1c(C)sc(NC(=O)C2CCCO2)c1C#N (stereo unspecified),-8.4%,i,i,22.4µM*
Cc1ccccc1-c1cc2nc(NCc3ccccc3)n(C)c(=O)c2s1,?,28.2µM*,i,?
N#CCC(=O)N1CC2(CC(c3cccc(NC(=O)COc4ccc(Cl)cc4)c3)=NO2)C[C@@H]1C(N)=O (stereo partly specified),1.7%,i,i,1.1%
NC(=O)[C@H]1CC2(CC(c3cccc(NC(=O)CC(c4ccccc4)c4ccccc4)c3)=NO2)CN1C(=O)CC(c1ccccc1)c1ccccc1 (stereo partly specified),0.1%,?,i,0.0%
SMILES,aSyn yeast inh,FUS suppressor,Abeta rescue,TDP-43 yeast inh
O=C(/C=C/c1ccc(Br)cc1)c1ccc(NC(=O)c2ccco2)cc1,11.9%,i,i,22.1%
O=C(C1CCN(S(=O)(=O)c2ccccc2)CC1)N1CCc2ccccc21,0.0%,i,i,19.6%
CCOc1ccc(CC(=O)NCCc2sc(-c3cccc(F)c3)nc2C)cc1,.,i,i,?
COc1ccccc1NC(=O)Cn1nc(-c2ccc(C)cc2)c2c(c1=O)CCCC2,.,i,i,31.6µM*
COc1cc2nc(Cl)nc(NC(C)C)c2cc1OC,0.3%,.,.,.
O=[N+]([O-])c1ccc(Oc2ccc(F)cc2)c2ccncc12,9.0%,i,i,?
O=[N+]([O-])c1cccc(OCCCN2CCC(C(O)(c3ccccc3)c3ccccc3)CC2)c1,.,i,.,.
COc1ccc(N2CCN(CC(O)COc3ccc(C(C)(C)C)cc3)CC2)cc1 (stereo unspecified),.,i,i,12.6µM*
Cc1ccccc1CS(=O)(=O)Cc1ccc(C(=O)Nc2cccc(C)c2C)o1,.,i,.,.
COc1cccc(C(Nc2ccccc2)c2ccc3ccc(C)nc3c2O)c1 (stereo unspecified),17.8µM*,i,?,22.4µM*
CC(C)C(=O)NC(c1ccc(Cl)cc1Cl)c1ccc2cccnc2c1O (stereo unspecified),?,i,i,25.1µM*
COC(=O)c1scc(-c2ccc(C)cc2)c1S(=O)(=O)N1CCN(c2ccc(OC)cc2)CC1,.,22.4µM*,i,0.0%
Cc1ccc(/C=N\NC(=O)CN2CCN(S(=O)(=O)c3ccc(Br)cc3)CC2)s1,.,i,.,.
CN(C)S(=O)(=O)c1cccc(C(=O)N/N=C\c2ccccc2)c1,.,i,.,.
Cc1ccc(N(CC(=O)N2CCN(c3cc(C)ccc3C)CC2)S(=O)(=O)c2c(C)nn(C)c2C)cc1,.,?,i,35.5µM*
CN(C)c1ccc(C(CNC(=O)c2ccccc2)c2c[nH]c3ccccc23)cc1 (stereo unspecified),-1.1%,11.2µM*,i,3.4%
NS(=O)(=O)c1ccc(Sc2ccc3c(c2)CCC3)nc1,-0.5%,i,i,15.8µM*
O=C(NC(=S)Nc1ccccc1N1CCCCC1)c1ccco1,2.2%,i,i,35.5µM*
Nc1ncc2c(n1)CC(c1ccco1)CC2=O (stereo unspecified),0.6%,i,i,14.1µM*
CCOc1ccc(NS(=O)(=O)c2ccc(NS(C)(=O)=O)cc2)cc1,-9.7%,i,i,-8.8%
S=C(Nc1ccccc1)Nc1cccc(Br)c1,-8.3%,i,i,14.7%
O=C(Nc1ccc(F)cc1F)C1CCN(c2nnc(-n3cccc3)s2)CC1,.,i,.,.
Cc1ccc2c(c1)N(CC(=O)c1cccc(Cl)c1)C(=O)C(C)O2 (stereo unspecified),10.0%,.,i,25.4%
